IL-1B inflam inh: blocks inflammasome-driven IL-1 beta release. hit rate 4.7% among 360,000. AID 743279. activity change, % at 57.5 µM. THP-1 LPS/ATP IL-1B secretion, AlphaLISA, 16 h; hits give low values; in the data active = activity change below about -50%; inconclusive = mostly about -30% to -49%
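THP-1 cells pretreated 1 hr with compounds (up to 57.5 uM final), then stimulated with LPS (250 ng/mL final) plus ATP (1.25 mM final); secreted IL-1B measured by AlphaLISA after 16 hr, decreased signal indicating inhibition.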
ELG1 repair inh: ELG1-dependent DNA repair inhibition | Potency, µM (doses to about 46.1 µM), without a hit: at the highest dose activity change, negative = inhibition, most hits filed as inhibitors | AID 504467 | HEK293T ELG1-luciferase reporter, luminescence, 16 h; DNA damage induced by 5-fluorouridine | hit rate 2.3% among 330,000; also: potency is read from the fitted curve at half-maximal effect; nearly all actives have a fitted effect of over 55% in size
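Reporter activity after DNA damage by 5-fluorouridine is monitored. Compound-treated cells incubate 16 hr at 37 °C, then ONE-Glo is added for 30 min before luminescence reading.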
TDP1 cell noCPT: qHTS for Inhibitors of human tyrosyl-DNA phosphodiesterase 1 (TDP1): qHTS in cells in absence of CPT. DT40 Tdp1-/- hTDP1 cells, no CPT, ATP luminescence, 48 h. AID 686978, 2013. hit rate 15% among 420,000. Potency, µM (highest dose often 46.2 µM), for the others: top-dose activity change, negative = growth inhibition, hits mostly inhibitors; also: potency is read from the fitted curve at half-maximal effect; nearly all actives have a fitted effect of over 55% in size
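Stably hTDP1-transfected Tdp1-null chicken DT40 cells were treated with library compounds minus camptothecin and grown for at least 48 hr at 37 °C, after which cellular ATP was quantified by luminescence.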
Giardia kill: kills Giardia lamblia; Giardia lamblia trophozoite viability; activity change, % at 7.66 µM, hits read low; hit rate 0.15% among 340,000; AID 540267; in the data active = activity change below about -80%; inconclusive = between about -30% and that limit;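 also: parasites exposed to compound for two days anaerobically before the ATP read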
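Trophozoites 100 cells/well + cpd; 48 hrs, 37 deg C, anaerobic. ATPLite 1-Step added, 15-30 min RT, luminescence read (ATP-based viability).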
DT40 TDP1 CPT: DT40-hTDP1 cell growth loss with CPT | hit rate 12% among 420,000 | chicken DT40 Tdp1-/-;hTDP1 cells + 20 nM CPT, ATP luminescence, 48 h | Potency, µM (titrated, usually from 46.2 µM), inactives show at the highest dose activity change, negative = growth inhibition, actives largely listed as inhibitors; also: potency is read from the fitted curve at half-maximal effect; nearly all actives have a fitted effect of over 55% in size
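Chicken DT40 Tdp1-/- cells complemented with human TDP1, 400 cells/well, exposed to compounds plus 20 nM camptothecin for at least 48 h at 37 C; viability read as ATP content by CellTiter-Glo luminescence.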
TDP1 block: inhibitors of human tyrosyl-DNA phosphodiesterase TDP1 | recombinant TDP1, AlphaScreen DNA substrate cleavage | Q9NUW8 | hit rate 0.28% among 350,000 | Potency, µM (highest dose often 130 µM), for inactives: at the top dose activity change, negative = inhibition, hits mostly inhibitors; also: potency is read from the fitted curve at half-maximal effect; nearly all actives have a fitted effect of over 40% in size
Target sequence (Q9NUW8 whole entry, looked up): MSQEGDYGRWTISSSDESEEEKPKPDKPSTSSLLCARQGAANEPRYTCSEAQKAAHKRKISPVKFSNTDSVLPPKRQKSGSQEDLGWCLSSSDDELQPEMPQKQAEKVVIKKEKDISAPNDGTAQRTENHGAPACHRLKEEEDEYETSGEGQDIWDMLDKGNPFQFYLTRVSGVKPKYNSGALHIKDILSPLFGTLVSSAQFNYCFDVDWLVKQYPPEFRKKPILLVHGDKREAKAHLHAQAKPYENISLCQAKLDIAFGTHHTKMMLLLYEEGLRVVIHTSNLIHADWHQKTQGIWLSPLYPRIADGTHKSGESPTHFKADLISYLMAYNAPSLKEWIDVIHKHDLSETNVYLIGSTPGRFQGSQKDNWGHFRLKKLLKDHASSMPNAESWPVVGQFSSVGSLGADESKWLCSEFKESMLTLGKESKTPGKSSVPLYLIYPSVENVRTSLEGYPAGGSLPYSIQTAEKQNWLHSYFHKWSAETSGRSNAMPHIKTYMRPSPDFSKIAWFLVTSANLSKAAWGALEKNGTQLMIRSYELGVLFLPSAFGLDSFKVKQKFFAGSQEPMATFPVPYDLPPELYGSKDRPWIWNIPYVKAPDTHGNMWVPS
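Signal: AlphaScreen proximity between streptavidin donor and anti-FITC acceptor beads on intact substrate. Reaction: Tdp1 1 nM, substrate 15 nM final, 5 min RT after 15 min compound preincubation.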
An asterisk follows results filed as active; u = inconclusive; x = not tested or not shown; ! = a repeat was not active. Only some compounds are listed: those with a hit (about 19% of all), similar ones and a draw of the others. Unless noted, calls follow the shape of the dose curve; as a rule, active = well fitted curve in the direction sought with a large enough effect; inconclusive = small, poorly fitted or top-dose-only effect, or another doubt; inactive = no such curve, though single readings can be large; an effect the other way counts as inactive or inconclusive. % is scaled to controls: 0 for no effect and ±100 for the full control effect.

SMILES | IL-1B inflam inh | ELG1 repair inh | TDP1 cell noCPT | Giardia kill | DT40 TDP1 CPT | TDP1 block
CC(Sc1nnnn1-c1cccc(F)c1)C(=O)NC1CCCC1 (centres undefined) | 9.1 | -7.7% | -3.5% | -11.4 | 5.5% | -0.8%
N#Cc1nc(NCC2CC2)nc(Nc2ccccc2)n1 | x | x | x | x | x | 13.8%
O=[N+]([O-])c1ccc(-c2csc(NN=C3CCCC3)n2)cc1 | u | 15.1% | 10.3µM* | -4.2 | 4.11µM* | -2.8%
CN1CCN(S(=O)(=O)c2ccc(Cl)cc2)CC1 | 0.7 | -20.7% | -2.8% | 2.9 | 13.6% | x
CCCC(=O)Nc1nc2ccc(OC)cc2s1 | 10.8 | u | u | 9.1 | 14.6µM* | 7.2%
CC(C)n1ncc2c(C(=O)NCC(=O)Nc3ccccc3Br)cc(C3CC3)nc21 | -14.5 | u | u | -1.9 | u | 2.6%
COc1ccc(CNC(=O)Nc2cccs2)cc1OC | -9.1 | -1.2% | -1.3% | -8.5 | -17.8% | 10.5%
CN1CCN(C2Cc3ccc(F)cc3Sc3cc(F)c(Cl)cc32)CC1 (centres undefined) | -96.6* | x | 10.3µM* | 13.0 | 18.4µM* | x
CCc1ccc(N2C(=O)CSC23C(=O)N(Cc2cccc(OC)c2)c2ccccc23)cc1 (centres undefined) | x | x | x | x | x | 5.6%
COC(=O)c1c(C(=O)OC)c(-c2ccc(Cl)cc2)n2c1CS(=O)(=O)C2 | 0.7 | 0.5% | 20.6µM* | -4.8 | 20.6µM* | 4.6%
COc1cccc(CNC(=O)Cc2ccc(NC(=O)N3CCCCc4ccccc43)cc2)c1OC | x | x | 18.4µM* | x | -10.5% | 3.2%
COCCN(C(=O)COc1ccccc1C#N)c1c(N)n(Cc2ccccc2)c(=O)[nH]c1=O | -9.0 | 3.1% | -16.3% | -5.1 | -19.5% | -4.1%
COc1cc(/C=N/n2cnn(Cc3ccccc3Cl)c2=S)cc(OC)c1OC | 19.4 | 23.1µM* | u | 12.5 | -28.7% | 2.9%
COc1ccccc1/C=C1\S/C(=N/NC(=O)c2cccc(Br)c2)NC1=O | -13.2 | 0.9% | 20.6µM* | -15.9 | u | 11.7%
CCCn1nc(C(=O)Nc2cccc(C(=O)OC)c2)c2ccccc2c1=O | 47.9 | 23.1µM* | u | -0.2 | u | 2.1%
C/C(=N\N1CCN(C2c3ccccc3-c3ccccc32)CC1)c1ccncc1 | -3.0 | 8.9% | 16.4µM* | 1.0 | 16.4µM* | 7.7%
N#Cc1ccc(OCC(=O)OCC(=O)NC2CC2)cc1 | 6.1 | 23.7% | -4.9% | 0.3 | 1.8% | 0.6%
CCCCc1ccc(NC(=O)CSc2nc3ccccc3nc2N2CCCCC2)cc1 | x | x | u | x | -7.4% | 2.1%
COC(=O)C1SCC2C(=O)N(Cc3ccc(Cl)c(Cl)c3)CC(=O)N21 (centres undefined) | -4.8 | -5.4% | u | 1.8 | 23.1µM* | 4.8%
O=C(CSc1nc2c([nH]c3ccccc32)c(=O)n1-c1ccc(F)cc1)NCC1CCCO1 (centres undefined) | x | x | -25.9% | x | -13.1% | 2.2%
Cc1cc(O)c2c(c1)C(=O)[C@@]13Oc4c5c(c(O)c6c(O)cc(C)cc46)C(=O)C[C@H](O)[C@H]5[C@@H]1[C@@H](O)CC(=O)C3=C2O | -5.5 | x | u | -13.7 | 14.6µM* | x
CCOc1ccc(CC(=O)Nc2c(C(=O)c3ccc(Cl)cc3)oc3ccccc23)cc1OCC | x | x | u | x | u | -5.8%
CCOc1cc(C2NC(=O)NC(C)=C2C(=O)OCC2CCCCC2)ccc1O (centres undefined) | -10.3 | -6.4% | u | -15.9 | u | 6.3%
CCOc1ccc(NC(=O)c2nc(SCc3ccccc3F)ncc2Cl)cc1 | x | x | -23.3% | x | -9.0% | x
CC(=O)NC(c1cccc([N+](=O)[O-])c1)c1ccc2cccnc2c1O (centres undefined) | 189.2 | u | 1.03µM* | -14.5 | 2.59µM* | 5.2%
SMILES | IL-1B inflam inh | ELG1 repair inh | TDP1 cell noCPT | Giardia kill | DT40 TDP1 CPT | TDP1 block
COc1ccc(CNC(=O)c2cc3ccccn3n2)cc1OC | x | x | -10.7% | x | -22.6% | 7.9%
CC(Oc1ccc(-c2ccccc2)c(F)c1)c1ccn(S(=O)(=O)c2ccc(Cl)cc2)n1 (centres undefined) | -1.3 | 4.2% | u | -11.2 | 14.6µM* | -2.9%
O=C(NCc1ccccc1Cl)C(=O)NCC(c1cccs1)S(=O)(=O)c1cccs1 (centres undefined) | x | x | 18.4µM* | x | u | 2.6%
N#Cc1c(-c2ccccc2)ccnc1Oc1ccccc1 | -15.9 | u | -25.0% | 8.5 | 3.5% | -7.5%
Cc1nc(-c2ccc(S(=O)(=O)NCc3ccc(F)cc3)cc2)co1 | x | x | -22.1% | x | -22.8% | 3.3%
COc1ccccc1CNc1nc(C)c(C(C)=O)s1 | -1.4 | -0.4% | 16.4µM* | 14.7 | 20.6µM* | 14.4%
Cn1cccc1/C=N/n1c(-c2ccc(C(C)(C)C)cc2)n[nH]c1=S | 45.2 | u | 8.2µM* | 14.2 | 8.2µM* | 9.6%
CCOc1ccccc1NC(=O)CN1C(=O)C2(SCC(=O)N2c2cccc(F)c2)c2ccccc21 (centres undefined) | x | x | -16.6% | x | u | 2.1%
Cc1cc(C)cc(NC(=O)CSc2nc(=O)n(CCCN3CCOCC3)c3c2CCCC3)c1 | -52.3* | -29.8% | u | -1.5 | -26.0% | -3.5%
Cc1cccn2c(=O)c3cc(C(=O)NC4CCCC4)c(=N)n(CC4CCCO4)c3nc12 (centres undefined) | 10.4 | -19.8% | u | 6.2 | -20.2% | 4.2%
CCOc1ccc(/C=N/NC(=O)c2cccc3ccccc23)c(OCC)c1 | 50.6 | 3.6% | -0.7% | -0.8 | -12.8% | 4.1%
O=C(NCc1ccc(F)cc1)c1cc(Sc2ccc(F)cc2F)nc2ccccc12 | x | x | u | x | 16.4µM* | 5.2%
